# Screening results (PubChem)
# RORg inh: ROR gamma (mouse) transcription inhibition; P51450; Drosophila S2 Gal4-RORgamma UAS-luciferase reporter, 20 h; Potency, µM (series often up to 53.6 µM), for the others: at the top dose activity change, negative = inhibition, most hits filed as inhibitors; 310,000 tested, 5.4% active; AID 2551; note: % is set by controls: 0 for no effect and ±100 for the full control effect; nearly all actives have a fitted effect of over 60% in size
# Target sequence (P51450 whole entry, looked up, the tested form may be a part): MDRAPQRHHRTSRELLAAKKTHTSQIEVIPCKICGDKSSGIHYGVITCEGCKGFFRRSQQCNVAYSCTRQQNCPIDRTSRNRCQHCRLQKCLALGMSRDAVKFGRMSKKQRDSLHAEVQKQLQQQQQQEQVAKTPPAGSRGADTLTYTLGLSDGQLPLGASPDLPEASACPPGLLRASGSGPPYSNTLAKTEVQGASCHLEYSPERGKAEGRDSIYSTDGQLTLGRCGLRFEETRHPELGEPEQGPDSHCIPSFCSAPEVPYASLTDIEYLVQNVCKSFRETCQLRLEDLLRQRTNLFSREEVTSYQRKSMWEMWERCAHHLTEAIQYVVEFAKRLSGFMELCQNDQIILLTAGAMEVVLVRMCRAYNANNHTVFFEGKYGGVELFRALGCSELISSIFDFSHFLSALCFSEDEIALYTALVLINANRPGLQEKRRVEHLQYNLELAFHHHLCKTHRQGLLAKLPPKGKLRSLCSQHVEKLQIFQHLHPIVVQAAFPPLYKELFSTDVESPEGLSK
#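 In this cell-based reporter format, copper sulfate (700 uM final) drives Gal4–ROR gamma fusion expression from a metallothionein promoter in Drosophila Schneider cells; compounds preincubated 1 hr, reporter read after 20 hr at ambient temperature.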
# uPA generation: blocks generation of uPA at the cell surface; 330,000 tested, 0.31% active; Potency, µM (doses to about 38.3 µM), for inactives: at the highest dose activity change, negative = inhibition, hits mostly inhibitors; cell surface uPA generation assay, qHTS; active = well fitted inhibition curve with a large enough effect; inconclusive = small, poorly fitted or top-dose-only effect; inactive = no such curve, though single readings can be large or run the other way; tested in mouse RAW 264.7 cells; note: % is set by controls: 0 for no effect and ±100 for the full control effect; nearly all actives have a fitted effect of over 55% in size
# Mito fusion yeast: inhibitors of mitochondrial division or activators of mitochondrial fusion; Potency, µM (series often up to 46.1 µM), for inactives: top-dose growth rescue (activation), most hits filed as activators; 320,000 tested, 0.23% active; AID 485298; S. cerevisiae fusion-defective mutant growth rescue, CellTiterGlo 48 h; note: % of control where 0% means no effect; nearly all actives have a fitted effect of over 45% in size
#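 Read-out: ATP-based luminescence (CellTiterGlo, 10 min ambient) reporting growth of fusion-defective ts yeast after 48 hours at 37C on glycerol/ethanol YPEG medium in the presence of compound.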
# Gal4-VP16 FLuc: Gal4-VP16 reporter inhibition counter-screen | Drosophila S2 Gal4-VP16 UAS-luciferase, luminescence, 20 h | Potency, µM (titrated, usually from 53.6 µM), inactives show top-dose activity, negative = inhibition, most hits filed as inhibitors | 310,000 tested, 3.5% active;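 note: Gal4-VP16 expression switched on by copper sulfate through the metallothionein promoter; % is set by controls: 0 for no effect and ±100 for the full control effect; nearly all actives have a fitted effect of over 50% in size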
# a7 integrin act: integrin-mediated muscular dystrophy alleviation activation | 350,000 tested, 0.064% active | alpha7betagal myoblasts, beta-gal FDG fluorescence, 48 h | Potency, µM (titrated, usually from 38.3 µM), for inactives: at the highest dose activation, hits mostly activators | AID 624291;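 note: 100% = response of the positive control SU9516; nearly all actives have a fitted effect of over 60% in size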
#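 alpha7betagal+/- myoblasts (passage 13, 250/well) treated 48 h at 37C with compounds at 1:260 dilution of DMSO stock. Lysed, then beta-galactosidase activity read as FDG fluorescence (ex 480/em 540) after 30 min, with pre-read for autofluorescence.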
# Chronic BCR inh: chronic active BCR signaling inhibition; 340,000 tested, 0.05% active; ABC-DLBCL IkBa-CBG/CBR reporter, luminescence ratio, 4 h; AID 493014; Potency, µM (top dose mostly 46.1 µM), without a hit: top-dose activity change, negative = inhibition, actives largely listed as inhibitors; active = well fitted inhibition curve with a large enough effect in the signal ratio, with a control signal flat, not every such curve was filed as active; inconclusive = small, poorly fitted or top-dose-only effect, or effect the other way, or a change in a side signal; the % refers to the signal ratio;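 note: plate controls were basal doxycycline-induced cells for no effect and cells given 10 µM MG132 for full effect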
#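 Doxycycline induced both beetle luciferases in TMD8 lymphoma cells; IKK-driven degradation limits the IkappaBalpha-fused green signal, while red luminescence normalises for cell number and nonspecific effects. Compounds tested up to 46 uM, 4 hrs.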
# Starred values were filed as active, the others as inactive; ? = inconclusive; . = no result given; [ ] = another dose, or the depositor's remark. Sampled rows, rich in hits. Any-hit rate of the full collection: about 5.5%. Unless noted, calls come from the whole dose curve; as a rule, active = well fitted curve in the direction sought with a large enough effect; inconclusive = small, poorly fitted or top-dose-only effect, or another doubt; inactive = no such curve, though single readings can be large; an effect the other way counts as inactive or inconclusive. Potency is the fitted concentration of half-maximal effect.
SMILES,RORg inh,uPA generation,Mito fusion yeast,Gal4-VP16 FLuc,a7 integrin act,Chronic BCR inh
CC(C)Oc1cccc(C(=O)NC(=S)Nc2cccc(C(F)(F)F)c2)c1,6.3µM*,1%,-15%,?,-11%,-6%
O=C(Nc1ccc(S(=O)(=O)Nc2ncccn2)cc1)c1ccc(N2CCCC2=O)cc1,6%,-4%,14%,-5%,-27%,-7%
CO[C@@H]1[C@@H](OC2OC(C)C(OC3CC(C)(O)C(OC(=O)CC(C)C)C(C)O3)C(N(C)C)C2O)[C@@H](CC=O)C[C@@H](C)C(=O)/C=C\C2O[C@H]2C[C@@H](C)OC(=O)C[C@H]1OC(C)=O (stereo not given in full),23%,.,.,-3%,.,.
CCOc1ccc(-c2csc(/C(C#N)=C\c3ccc(O)c([N+](=O)[O-])c3)n2)cc1,-63%,11%,-7%,?,-32%,12%
COc1ccc([C@@H]2[C@@H]3C(=O)N(C(C)(C)C)C(=O)[C@@H]3[C@]3(C)C(=O)N(c4cccc(Cl)c4)C(=O)N23)cc1,.,31%,-1%,.,15%,-17%
CCOc1cccc(=O)c2c(C)n(Cc3ccco3)c(C)c12,0%,-4%,6%,3.5µM*,-25%,5%
CCOC(=O)c1c(NC(=S)Nc2ccc(C)cc2)sc2c1CCC2,6.3µM*,8%,-2%,?,-7%,5%
COc1ccccc1CN1CC[C@@]2(CCCN(C(=O)c3cccc(F)c3)C2)C1,-34%,.,.,-7%,.,.
Cc1ccc(C)c(NC(=S)N2CCC(c3nc4ccccc4s3)CC2)c1,2.8µM*,-16%,-6%,6.3µM*,-29%,?
COc1ccc(C(CC(=O)Nc2ccc(OC)c(OC)c2)N2Cc3ccccc3C2=O)cc1 (stereo not given),.,.,.,.,.,19%
CCn1c(NC(=O)C2CCCCC2)nc2ccccc21,0.35µM*,-7%,0%,0.89µM*,-17%,-24%
Cc1ccc(-c2nnc(SCc3ccccc3)o2)cc1,.,.,.,.,.,-21%
O=C(NCCO)c1ccc2c3n(nc2c1)-c1ccc(Cl)cc1CO3,28%,?,-19%,-1%,4%,-3%
COc1nc(Nc2nc3ccccc3c(=O)[nH]2)nc2ccc(C)cc12,?,-5%,8%,5µM*,-49%,?
Nc1ncnc(N2CCc3ccccc32)c1[N+](=O)[O-],-25%,-2%,28%,1%,?,?
CCOc1cc(NC(=S)NCC(C)C)c(OCC)cc1NC(=O)c1cccs1,4µM*,-3%,-4%,8.9µM*,4%,1%
COc1ccc(-c2nn(-c3ccccc3)cc2CNC(=O)c2cccc([N+](=O)[O-])c2)cc1,?,10%,11%,8.9µM*,-30%,?
CN(CC(=O)Nc1ccc(N2CCOCC2)cc1)Cc1c(O)ccc2ccccc12,1.8µM*,-4%,-3%,18%,-36%,?
O=C(Nc1ccncc1)c1ccc(Cl)c(S(=O)(=O)N2CCCC2)c1,.,-7%,-1%,.,-31%,?
N#C/C(=C\c1ccc(N2CCOCC2)o1)c1ccccc1,?,-27%,-6%,20µM*,-53%,5%
CC(=O)c1cccc(NC(=S)NC(=O)c2ccc(C)cc2Cl)c1,11µM*,15%,-1%,13µM*,0%,4%
CCn1c(/C=C/c2ccccc2F)nc2ccccc2c1=O,2%,-8%,0%,?,-61%,-11%
Cc1cc(C)nc(Sc2ccc([N+](=O)[O-])cc2[N+](=O)[O-])n1,8.9µM*,-10%,2%,?,-44%,?
O=[N+]([O-])c1ccc(/C=N/NC(=S)Nc2ccccc2F)o1,7.1µM*,3%,0%,7.9µM*,6%,-23%
COc1cc(C=NNC(=O)C(=O)Nc2cccc(Cl)c2)cc(OC)c1O,.,.,.,.,9%,.
SMILES,RORg inh,uPA generation,Mito fusion yeast,Gal4-VP16 FLuc,a7 integrin act,Chronic BCR inh
COc1ccc(C)cc1NC(=O)c1cc(S(=O)(=O)NC2CCCCCC2)ccc1F,.,.,.,.,.,-1%
O=C(CSc1ccccc1)N/N=C/c1ccccc1O,0.63µM*,-4%,-3%,1.6µM*,-32%,-28%
Cc1ccc(S(=O)(=O)NCCNc2ccc(Br)c(C)c2)cc1,.,10%,.,.,-31%,1%
CCOC(=O)[C@@H]1[C@H]2COc3ccccc3[C@H]2N2C(=O)N(c3cccc(C)c3)C(=O)[C@]12C,.,9%,.,.,37%,0%
Cc1cccc(NC(=S)NC(=O)c2cc(-c3ccccc3)nc3ccccc23)c1,2µM*,0%,-6%,5.6µM*,5%,-4%
O=C(/C=C/c1ccc(O)c(O)c1)c1ccc(O)cc1O,-43%,.,.,0%,.,.
O=c1c(-c2ccc(F)cc2)nc2cnc(Oc3ccccc3)nc2n1Cc1cccs1,11%,.,.,-1%,.,.
Cc1csc(NC(=O)c2ccc(C)c([N+](=O)[O-])c2)n1,?,2%,-3%,14µM*,18%,10%
COc1ccccc1CNC(=S)NC1CCCC1,5.6µM*,1%,2%,7.1µM*,17%,7%
CCC(Cc1ccccc1)n1c(=S)[nH]c2ccccc2c1=O (stereo not given),3.5µM*,1%,-7%,?,11%,28%
CCOC(=O)c1ccc(NC(=S)NCCC2=CCCCC2)cc1,2.8µM*,4%,-4%,3.2µM*,-46%,?
C=CCN=C1S/C(=C/c2cccc([N+](=O)[O-])c2)C(=O)N1CC=C,4%,?,-6%,14%,7%,4%
O=C(COc1ccccc1[N+](=O)[O-])Nc1cccc(Cl)c1N1CCOCC1,?,10µM*,4%,?,-4%,?
O=C(N/N=C/c1cn(-c2ccccc2)nc1-c1cc2ccccc2o1)c1ccccc1Br,?,1%,1%,5µM*,-8%,?
Cc1ccc(NS(=O)(=O)c2ccc(NC(=O)C3CCCO3)cc2)cc1 (stereo not given),?,4%,5%,18µM*,-35%,?
